From ChEMBL document CHEMBL4513146, “CO-ADD screening of Karazin Kharkiv National University (Ukraine) compounds”
Potency and affinity values are given separately.

These compounds were tested on Klebsiella pneumoniae. Conditions: Concentration 32 ug.mL-1;; ASSAY_TEST Inhibition of Bacterial Growth; detection method Absorption (OD600); MEDIA CAMHB; plate type 384well; NBS; CORNING #3640; time 18 hr.

Compound | Inhibition
Cc1oc(-c2ccccc2)nc1CSc1nc2ccccc2n2c(C)nnc12 | 7.15%
Cc1nnc2c(S(=O)(=O)N(Cc3ccc(F)cc3)c3ccc(F)c(F)c3)cccn12 | 11.53%
CCOC(=O)c1ccc(NC(=O)Cn2nc3c(Oc4ccccc4)nccn3c2=O)cc1 | 1.59%
CC(C)CCn1c(=O)c2ccc(C(=O)NC3CCCC3)cc2n2c(=O)n(CC#N)nc12 | 12.37%
Cc1ccc(Sc2nccn3c(=O)n(CC(=O)N4CCN(c5ccc(F)cc5)CC4)nc23)c(C)c1 | -6.63%
O=c1c2nn(Cc3cccc(F)c3)c(=O)n2ccn1-c1ccccc1 | 3.5%
CC(C)c1nnc2c(=O)n(CC(=O)Nc3ccc(Br)cc3F)c3ccccc3n12 | 12.63%
CCOC(=O)c1ccc(NC(=O)Cn2nc3c(N4CCOCC4)nccn3c2=O)cc1 | 11.56%
Cc1cccc(C)c1NC(=O)CSc1nnc2ccc(C(=O)Nc3cccc(F)c3)cn12 | 10.23%
Cc1nnc2c(S(=O)(=O)N(Cc3cccc(F)c3)c3cccc(F)c3)cccn12 | 14.45%
Cc1cc2nn(CC(=O)Nc3ccccc3)c(=O)n2c(Nc2ccc(C)c(F)c2)n1 | 9.53%
Cc1ccccc1Oc1nccn2c(=O)n(CC(=O)Nc3cc(F)ccc3F)nc12 | 13.37%
Cc1ccc(-c2ccc3nn(CC(=O)Nc4ccc(Cl)cc4F)c(=O)n3n2)cc1 | 13.29%
Cc1cccc(Sc2nccn3c(=O)n(CC(=O)N4CCN(c5ccc(F)cc5)CC4)nc23)c1 | -8.7%
CCCNC(=O)Cn1nc2n(Cc3ccco3)c(=O)c3sccc3n2c1=O | 8.71%
CCc1nnc2c(SCC(=O)Nc3ccc(Cl)cc3)nc3ccccc3n12 | 3.4%
COc1cc(OC)c(NC(=O)Cn2nc3c(Sc4cccc(C)c4)nccn3c2=O)cc1Cl | 10.68%
CCc1ccc(N(Cc2ccc(OC)cc2)S(=O)(=O)c2cccn3c(C)nnc23)cc1 | 6.54%
CCCCc1ccc(NC(=O)Cn2c(=O)c3nnc(C(C)C)n3c3ccccc32)cc1 | 18.09%
Cc1ccc(NC(=O)Cn2nc3ccc(SC(C)(C)C)nn3c2=O)cc1Cl | 12.42%
COc1ccc(Cn2nc3ccc(-c4ccc(Cl)cc4)nn3c2=O)cc1F | 16.23%
COc1ccc(NC(=O)Cn2nc3ccc(SCc4ccc(Cl)cc4)nn3c2=O)cc1 | 1.71%
O=S(=O)(c1ccc2nncn2c1)N(Cc1ccc(Cl)cc1)c1ccc2c(c1)OCO2 | 8.29%
CSc1cccc(NC(=O)Cn2nc3c(N4CCCC(C)C4)nccn3c2=O)c1 (stereo not drawn) | 8.54%

These compounds were tested on Candida albicans. Conditions: Concentration 32 ug.mL-1; ASSAY_TEST Inhibition of Fungal Growth; detection method Absorption (OD530).

Compound | Inhibition
O=C(Cn1nc2ccc(-c3ccc(Cl)cc3)nn2c1=O)NC1CCCC1 | 1.09%
CC(C)Cc1ccc(S(=O)(=O)Nc2ccc3nncn3n2)cc1 | 1.38%
Cc1[nH]c2ccccc2c1C(=O)CSc1nnc2c(=O)n(-c3ccc(Br)cc3)ccn12 | 1.31%
O=S(=O)(c1ccc2nncn2c1)N(Cc1cc(F)cc(F)c1)c1cc(F)cc(F)c1 | 0.05%
O=c1c2sccc2n2c(=O)n(Cc3ccccc3F)nc2n1Cc1cccs1 | 38.88%
COc1cc(-c2nnc3c(=O)n(Cc4ccc(Cl)cc4)ccn23)cc(OC)c1OC | -0.08%
COc1cccc(Sc2nc3ccccc3n3c(=O)n(CC(=O)Nc4cccc(F)c4)nc23)c1 | -1.78%
Cc1c(Cl)cccc1-n1ccn2c(=O)n(Cc3cccc(F)c3)nc2c1=O | 10.08%
Cn1c(=O)c2ccc(C(=O)NC3CCCC3)cc2n2c(SCc3c(F)cccc3Cl)nnc12 | 3.13%
COc1ccccc1NC(=O)Cn1nc2c3cc(-c4ccc(Cl)cc4)nn3ccn2c1=O | 8.08%
Cc1cc2nn(CC(=O)Nc3ccccc3C)c(=O)n2c(Nc2ccc(F)c(C)c2)n1 | 21.67%
O=c1n(Cc2nc(-c3ccc(Cl)cc3)no2)nc2ccc(-c3ccccc3)nn12 | 2.36%
NC(=O)Cn1nc2n(CCC(=O)NC3CCCCC3)c(=O)c3ccccc3n2c1=O | 0.47%
Cc1ccc(-c2ccc3nn(CC(=O)Nc4ccccc4)c(=O)n3n2)cc1C | -1.46%
COc1ccc(NC(=O)Cn2nc3c(SC4CCCCC4)nccn3c2=O)cc1 | 6.08%
Cc1oc(-c2ccccc2)nc1CSc1nc2ccccc2n2c(C)nnc12 | 9.66%
Cc1nnc2c(S(=O)(=O)N(Cc3ccc(F)cc3)c3ccc(F)c(F)c3)cccn12 | 8.25%
CCOC(=O)c1ccc(NC(=O)Cn2nc3c(Oc4ccccc4)nccn3c2=O)cc1 | -0.16%
CC(C)CCn1c(=O)c2ccc(C(=O)NC3CCCC3)cc2n2c(=O)n(CC#N)nc12 | 2.41%
Cc1ccc(Sc2nccn3c(=O)n(CC(=O)N4CCN(c5ccc(F)cc5)CC4)nc23)c(C)c1 | 1.39%

Compound | Inhibition
O=c1c2nn(Cc3cccc(F)c3)c(=O)n2ccn1-c1ccccc1 | 1.62%
CC(C)c1nnc2c(=O)n(CC(=O)Nc3ccc(Br)cc3F)c3ccccc3n12 | 1.97%
CCOC(=O)c1ccc(NC(=O)Cn2nc3c(N4CCOCC4)nccn3c2=O)cc1 | 3.03%
Cc1cccc(C)c1NC(=O)CSc1nnc2ccc(C(=O)Nc3cccc(F)c3)cn12 | 10.31%
Cc1nnc2c(S(=O)(=O)N(Cc3cccc(F)c3)c3cccc(F)c3)cccn12 | 2.41%
Cc1cc2nn(CC(=O)Nc3ccccc3)c(=O)n2c(Nc2ccc(C)c(F)c2)n1 | 4.54%
Cc1ccccc1Oc1nccn2c(=O)n(CC(=O)Nc3cc(F)ccc3F)nc12 | -0.39%
Cc1ccc(-c2ccc3nn(CC(=O)Nc4ccc(Cl)cc4F)c(=O)n3n2)cc1 | -0.74%
Cc1cccc(Sc2nccn3c(=O)n(CC(=O)N4CCN(c5ccc(F)cc5)CC4)nc23)c1 | 3.19%
CCCNC(=O)Cn1nc2n(Cc3ccco3)c(=O)c3sccc3n2c1=O | 5.01%
CCc1nnc2c(SCC(=O)Nc3ccc(Cl)cc3)nc3ccccc3n12 | 9.64%
COc1cc(OC)c(NC(=O)Cn2nc3c(Sc4cccc(C)c4)nccn3c2=O)cc1Cl | 47.09%
CCc1ccc(N(Cc2ccc(OC)cc2)S(=O)(=O)c2cccn3c(C)nnc23)cc1 | 3.18%
CCCCc1ccc(NC(=O)Cn2c(=O)c3nnc(C(C)C)n3c3ccccc32)cc1 | -0.74%
Cc1ccc(NC(=O)Cn2nc3ccc(SC(C)(C)C)nn3c2=O)cc1Cl | 1.72%
COc1ccc(Cn2nc3ccc(-c4ccc(Cl)cc4)nn3c2=O)cc1F | 0.27%
COc1ccc(NC(=O)Cn2nc3ccc(SCc4ccc(Cl)cc4)nn3c2=O)cc1 | 48.76%
O=S(=O)(c1ccc2nncn2c1)N(Cc1ccc(Cl)cc1)c1ccc2c(c1)OCO2 | 2.29%
CSc1cccc(NC(=O)Cn2nc3c(N4CCCC(C)C4)nccn3c2=O)c1 (stereo not drawn) | 6.43%
